Measurements published in paper PMC6792352, “Limited Chemical Structural Diversity Found to Modulate Thyroid Hormone Receptor in the Tox21 Chemical Library” (Environmental Health Perspectives, 2019).

The molecules below were run on thyroid hormone receptor (endogenous TRα and TRβ). Settings: read-out: Average AC50 (uM) GH3-TRE-Antag, antagonist mode, 1 nM T3, no GH3 cytotoxicity hit.
Set-up: species or system GH3-TRE-Luc (rat pituitary); GH3-TRE-Luc luciferase reporter, antagonist mode against 1 nM T3, loss of signal, qHTS

SMILES	AC50 [µM]
CN[C@H]1C[C@@H](N)[C@H](O)[C@@H](O[C@@H]2O[C@H](CO)[C@H](O)[C@@H]3OC4(O[C@H]23)O[C@H]([C@@H](N)CO)[C@H](O)[C@H](O)[C@H]4O)[C@@H]1O (some centres unmarked) [Hygromycin B]	12.9
C#C[C@]1(O)CC[C@H]2[C@@H]3CCC4=CC(=O)CC[C@]4(C)[C@H]3CC[C@@]21C [Ethisterone]	7.79
C[C@@H]1C[C@H]2[C@@H]3C[C@H](F)C4=CC(=O)C=C[C@]4(C)[C@@]3(F)[C@@H](O)C[C@]2(C)[C@@]1(O)C(=O)COC(=O)C(C)(C)C [Flumethasone pivalate]	26.2
C#C[C@]1(O)CC[C@H]2[C@@H]3CCC4=CC(=O)CCC4=C3C=C[C@@]21CC [Gestrinone]	24.3
O=C(Oc1ccccc1)c1ccc2ccccc2c1O [Phenyl 1-hydroxy-2-naphthoate]	84.9
